PubChem BioAssay AID504332 (National Center for Advancing Translational Sciences (NCATS), 2011)
Out of some 350,000 compounds screened, about 31,000 (8.9%) were called active. Another 15% or so got no clear call; they are omitted. The entries come from a sample that favours actives as a whole. Entries that show only a call come without a potency. A number with no mark means an inactive call. The call rests on the fitted dose curve; in most records, active means well fitted inhibition curve with a large enough effect; inconclusive means small, poorly fitted or top-dose-only effect; inactive means no such curve, though single readings can be large or run the other way.

What follows are molecules tested against Histone-lysine N-methyltransferase EHMT2 (Homo sapiens) (UniProt Q96KQ7) (assay: qHTS Assay for Inhibitors of Histone Lysine Methyltransferase G9a). Settings: G9a H3K9 monomethylation, AlphaScreen, 2 h; series mostly up to 59 µM.
Chain of Histone-lysine N-methyltransferase EHMT2 (Homo sapiens) (Q96KQ7 913-1193 limits assumed): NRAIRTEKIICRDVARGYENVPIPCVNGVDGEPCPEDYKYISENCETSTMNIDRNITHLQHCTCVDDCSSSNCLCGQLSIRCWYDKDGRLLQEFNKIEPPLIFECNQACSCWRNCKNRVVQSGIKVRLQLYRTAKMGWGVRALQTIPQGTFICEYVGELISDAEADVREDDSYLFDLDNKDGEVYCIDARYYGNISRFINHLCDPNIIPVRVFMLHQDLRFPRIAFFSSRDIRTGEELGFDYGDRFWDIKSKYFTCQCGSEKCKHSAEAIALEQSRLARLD
Outline: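 Enzyme 20 nM + cpd, 15 min RT; add b-H3K9 pep 500 nM / SAM 20 uM; 2 h RT; anti-H3K9me1 Ab 0.5 ug/mL + SA donor / anti-rabbit acceptor beads 20 ug/mL each, 10 min; AlphaScreen read.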
Further: nearly all actives have a fitted effect of over 75% in size.
Potency means the concentration at half of the fitted maximal effect.

Compound | Potency | activity, negative = inhibition
CC1(C(=O)NNC(=S)NCC2CCCO2)CC1(Cl)Cl (stereo not drawn) | – | 55.8% [at 102 µM]
C#CCNc1ccc(C(=O)OCC)cc1 | inactive | –
Cc1ccc(OCC(=O)Nc2ccccc2C(=O)NC2CC2)cc1 | – | 16.8% [at 12.7 µM]
COc1ccc(-c2cn3c(n2)sc2cc(C(=O)Nc4ccccc4F)ccc23)cc1 | inactive | –
O=C(Nc1ccc2c(c1)OCO2)C1CC(c2c(F)cccc2Cl)=NO1 (stereo not drawn) | 44.7 µM (active) | –
C[n+]1cc(-c2ccccc2)oc1-c1ccccc1 | 50.1 µM (active) | –
COc1ccc(NC(=O)CSc2nc(SC)ns2)c(OC)c1 | inactive | –
CCN(C(=O)COc1ccc(C(=O)c2ccccc2)cc1)c1ccccc1 | inactive | –
COC(=O)C1(C)CC1(c1ccccc1)c1ccccc1 (stereo not drawn) | inactive | –
CC1CCCC(C)N1C(=O)CSc1nnnn1C1CCCC1 (stereo not drawn) | inactive | –
Cc1cc(NC(=O)c2ccccc2C)no1 | inactive | –
COc1ccc(C)cc1NC(=O)c1cc(-c2ccccc2)nc2c1cnn2C(C)C | – | 0.616% [at 12.7 µM]
COc1ccc(CNC(=O)COC(=O)c2c(C)nn(-c3ccccc3)c2C)cc1OC | inactive | –
CC(C)(C)c1cc(=O)n2c(nc3ccccc32)[nH]1 | inactive | –
COc1ccc(-c2nc3sc(CCNS(=O)(=O)c4ccc(F)c(C)c4)c(C)n3n2)cc1 | inactive | –
O=C(Nc1nc2cc3c(cc2s1)OCCO3)c1cccc(S(=O)(=O)N2CCOCC2)c1 | inactive | –
CSc1ncc(C(=O)NCc2ccccc2Cl)c(C(F)(F)F)n1 | inactive | –
COc1ccc(NC(=O)C2CCCN(S(=O)(=O)c3cccc4nonc34)C2)cc1Cl (stereo not drawn) | inactive | –
COc1ccc(C)cc1NC(=O)CNCc1cccs1 | – | 4.36% [at 102 µM]
Cc1ccsc1/C=N/n1c(=S)[nH]nc(C)c1=O | inactive | –
CC(C)OC(=O)CN1C(=O)c2ccccc2C1=O | – | -1.86% [at 12.7 µM]
CCOC(=O)c1ccc(N2C(=O)c3n[nH]c(C)c3C2c2ccc(O)c(OC)c2)cc1 (stereo not drawn) | inactive | –
COc1ccc(S(=O)(=O)NCc2cccn2Cc2cccc(C)c2)cc1 | inactive | –
O=S(=O)(Nc1cc(S(=O)(=O)N2CCOCC2)ccc1N1CCCC1)c1cccs1 | 20 µM (active) | –
CCc1ccc(C2C(C(=O)Nc3ccccc3)=C(C)Nc3c(C(=O)Nc4ccc(C)cc4)cnn32)cc1 (stereo not drawn) | inactive | –

Compound | Potency | activity, negative = inhibition
CCN(CCCNC(=O)CSc1cc(=O)n(C)c2cc(Cl)ccc12)c1cccc(C)c1 | 17.8 µM (active) | –
COc1ccc(CNC(=O)c2ccc(NS(=O)(=O)c3ccc4[nH]c(=O)[nH]c4c3)cc2)cc1OC | – | 19.8% [at 12.7 µM]
COc1ccc(N2C(=O)CC(SC(C)C)C2=O)cc1 (stereo not drawn) | – | -27.2% [at 102 µM]
CCOC(=O)c1c(C)[nH]c(C(=O)OCC(=O)c2ccc(OC)cc2OC)c1C | – | 4.02% [at 0.501 µM]
Cc1cccc(OCC(O)Cn2c(N3CCCCC3)nc3c2c(=O)[nH]c(=O)n3C)c1 (stereo not drawn) | inactive | –
Nc1nc(-c2ccccc2)cc(-c2ccccc2)n1 | inactive | –
CCc1ccc(NC(=O)c2cc3c(=O)n(Cc4cccnc4)ccc3nc2C)cc1 | inactive | –
COc1cccc(OCCCN2CCCCCC2)c1 | 11.2 µM (active) | –
CCC(C)c1ccc(NC(=S)N2CCCC2)cc1 (stereo not drawn) | inactive | –
Cc1ccc(C(=O)N/C(=C\c2cn(C)c3ccccc23)C(=O)N2CCN(C)CC2)cc1 | 79.4 µM (active) | –
O=C(c1cn(-c2ccccc2)nc1-c1cc2ccccc2oc1=O)N1CCOCC1 | inactive | –
Cc1nn(C)c(Oc2ccccc2)c1[N+](=O)[O-] | inactive | –
COc1cccc2cc(-c3nc(Cl)c4c5c(sc4n3)CC(C)CC5)c(=O)oc12 (stereo not drawn) | inactive | –
O=C(COc1ccccc1O)NC1CCCC1 | – | -42.6% [at 102 µM]
O=C(Cn1c(=O)n(-c2ccc(F)cc2)c(=O)c2sccc21)Nc1cccc(C(F)(F)F)c1 | inactive | –
CCOc1ccccc1N1CCN(C(=O)c2ccc3[nH]c(C)c(C)c3c2)CC1 | 79.4 µM (active) | –
CC1=NN(Cc2ccccc2)C(=O)/C1=C/c1ccc(N(C)C)cc1 | 10 µM (active) | –
Cc1ccc(NN=C2C(=O)OC(C)(C)OC2=O)c(C)c1 | inactive | –
CCOC(=O)CSc1nnc(CNc2nc(-c3ccccc3)cs2)n1C | – | 2.05% [at 12.7 µM]
CC(C)(C)c1ccc(C(=O)NCC(c2ccco2)S(=O)(=O)c2ccc(F)cc2)cc1 (stereo not drawn) | inactive | –
Nc1nc(SCCOc2ccccc2)n[nH]1 | – | 1.72% [at 12.7 µM]
Cc1ccccc1N1C(=O)C2ON(c3ccccc3)C(c3ccncc3)C2C1=O (stereo not drawn) | 44.7 µM (active) | –
COc1ccc(CCNS(=O)(=O)c2cccc([N+](=O)[O-])c2)cc1 | – | -4.51% [at 102 µM]
COc1ccc(NC(=O)CN(C)C(=O)/C=C/c2cn(Cc3ccccc3)nc2-c2cccnc2)cc1 | 7.94 µM (active) | –
OC(COc1ccc(Br)cc1)CN1CCCC1 (stereo not drawn) | – | 2.27% [at 102 µM]

Compound | Potency | activity, negative = inhibition
C/C(CC(=O)NCc1ccc(Cl)cc1)=N\NC(=O)COc1ccc(C)cc1Br | inactive | –
COc1ccc(C2CC(=O)Nc3c2c(=O)nc2c(C)cccn32)cc1OC (stereo not drawn) | inactive | –
CCOC(=O)C1=C(c2ccccc2)Nc2ncnn2C1c1ccc(Cl)cc1 (stereo not drawn) | inactive | –
Fc1ccc(COc2ccc(-c3nnco3)cc2)cc1 | inactive | –
Cc1ccc(Cl)cc1NC(=O)CSc1nc2ccccc2nc1Cc1ccccc1 | inactive | –
COc1ccc(C(C(O)C(=O)c2c[nH]c3ccccc23)N2CCN(c3ccccc3)CC2)cc1 (stereo not drawn) | 25.1 µM (active) | –
CC(=O)Nc1ccc(S(=O)(=O)Nc2cc(C)cn(Cc3ccc(C)cc3)c2=O)cc1 | 44.7 µM (active) | –
CN1CCN(NC(=O)Nc2ccc(Br)cc2)CC1 | inactive | –
CCNC(=S)N1CCN(CCN=CC2=C(O)CC(C)(C)CC2=O)CC1 | inactive | –
CCOC(=O)c1ccc(-c2ccc(/C=C(\C#N)C(=O)Nc3ccc(C)cc3)o2)cc1 | inactive | –
COc1cccc(-c2noc(C3CCCN(C(=O)c4ccc(F)cc4)C3)n2)c1 (stereo not drawn) | inactive | –
CCCCn1c(N)c(N(CC(C)C)C(=O)c2cccc(S(=O)(=O)N3CCN(C(C)=O)CC3)c2)c(=O)[nH]c1=O | inactive | –
COc1cc(/C=C2/C(=O)NN(c3ccc(F)cc3)C2=O)cc([N+](=O)[O-])c1O | 39.8 µM (active) | –
CC1CCN(C(=O)/C(=C\c2ccccc2)NC(=O)c2ccccc2)CC1 | inactive | –
COc1ccc(-c2cn3nc(N4CCCC(C(=O)NCCCOC(C)C)C4)sc3n2)cc1 (stereo not drawn) | inactive | –
COc1cc([N+](=O)[O-])ccc1NC(=O)COC(=O)CCOc1ccc(C)cc1 | inactive | –
O=C(Nc1ccc2nc(SCCOc3ccccc3)sc2c1)c1ccco1 | inactive | –
CCN(C(=O)COC(=O)c1c(C)nn(-c2ccccc2)c1Cl)c1c(N)n(Cc2ccccc2)c(=O)[nH]c1=O | inactive | –
CCOc1ncccc1C(=O)NNC(=O)c1cccc(S(=O)(=O)Nc2ccccc2OC)c1 | inactive | –
O=C(NCCc1ccccc1)C1CCN(S(=O)(=O)c2ccc(Br)s2)CC1 | inactive | –
Cc1ccc(-c2nnc(Nc3cccc(Br)c3)c3ccccc23)cc1S(=O)(=O)NCC1CCCO1 (stereo not drawn) | inactive | –
CN(C)/C=C1\C=C(c2ccccc2)OC1=O | 39.8 µM (active) | –
CCCCOC(=O)CSc1ncnc2sc3c(c12)CCC(C)C3 (stereo not drawn) | inactive | –
Cc1cccnc1NC(=O)CSc1nnc(COc2ccc(C(C)C)cc2)n1C | inactive | –
CCc1ccc(NC(=O)CN2C(=O)CCSc3ccc(S(=O)(=O)N4CCCC4)cc32)cc1 | inactive | –

Compound | Potency | activity, negative = inhibition
Cc1ccc(C(C)(C)C)c(OCCCCN2CCCC2)c1 | 8.91 µM (active) | –
CCN(CCCNC(=O)c1ccc2c(c1)NC(=O)CN2C)c1cccc(C)c1 | 7.94 µM (active) | –
Cc1ccc(CSc2oc(-c3cccs3)nc2S(=O)(=O)c2ccc(C)cc2)cc1 | inactive | –
COc1cc2[nH]c(=S)n(Cc3ccc(F)cc3)c(=O)c2cc1OC | – | 9.96% [at 102 µM]
CCN1CCN(C(=O)CSc2ccc(C)cc2)CC1 | inactive | –
CCN(c1ccccc1)S(=O)(=O)c1cccc(C(=O)O)c1 | 79.4 µM (active) | –
COc1cc(NC(=O)CN2C(=O)NC(C)(c3ccc(OC(F)F)cc3)C2=O)cc(OC)c1OC (stereo not drawn) | inactive | –
CCCSc1nc2sc3c(c2c(=O)n1-c1cccc(Br)c1)CC(C)(C)OC3 | inactive | –
Clc1ccc(N/N=C/c2cccs2)nn1 | 35.5 µM (active) | –
CN1CCN(S(=O)(=O)c2ccc3[nH]cc(C(=O)O)c(=O)c3c2)CC1 | 56.2 µM (active) | –
COc1cccc(N2CC(NC(=O)/C=C\c3ccccc3)CC2=O)c1 (stereo not drawn) | inactive | –
COc1cccc(N2CCN(C(=O)CCCCCn3c(=O)[nH]c4ccccc4c3=O)CC2)c1 | inactive | –
Cc1ccc(C)c(OCC(=O)Nc2sc3c(c2C#N)CCCC3)c1C | inactive | –
C=CCOc1ccc(/C=N/NC(=O)C(C)Sc2ccccn2)cc1OCC (stereo not drawn) | inactive | –
O=C(Cn1ccc2cc(S(=O)(=O)N3CCCC3)ccc21)NCc1ccccc1 | inactive | –
Cc1ccc(NC(=O)c2cccc(S(=O)(=O)N3CCCc4ccccc43)c2)nc1 | inactive | –
CC(=O)Nc1ccc(S(=O)(=O)N2CCC(C(=O)N[C@@H](Cc3ccccc3)C(=O)O)CC2)cc1 | inactive | –
O=C(NCc1ccccc1Cl)C1CCC(CNc2c(N3CCCCC3)c(=O)c2=O)CC1 (stereo not drawn) | inactive | –
Cc1cccc(C2CC(=O)Oc3c2c(=O)n(C)c2ccccc32)c1 (stereo not drawn) | inactive | –
Cc1cc(C)c(S(=O)(=O)N2CCC(C(=O)OCc3c(C)noc3C)CC2)c(C)c1 | inactive | –
CCC1C/C(=C/c2cccs2)C(=O)/C(=C/c2cccs2)C1 (stereo not drawn) | 39.8 µM (active) | –
CC(=O)Cc1nsc(NC(=O)c2ccc(Cl)cc2Cl)n1 | inactive | –
Cc1cc(C)c2[nH]c(=O)c(CN(Cc3ccccc3)C(=S)NCCCN(C)C)cc2c1 | – | -28.9% [at 102 µM]
